D2 PAM-1: positive allosteric modulators of human D2 dopamine receptor | 360,000 tested, 0.23% active | DiscoveRx D2 beta-arrestin cells, luminescence, 90 min; 100% = 57 uM dopamine signal | potentiation, % (test concentration not listed); in the data active means potentiation above about 50%; inconclusive means mostly about 30% to 49%
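PathHunter D2 cells, attached overnight at 37 deg C, received compound in DMSO plus dopamine at EC20 (50 nM final) for 90 min at 37 deg C. Beta-arrestin recruitment was read as luminescence after 1 h with detection reagent at ambient temperature.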
D2 PAM-2: D2 dopamine receptor (human) potentiation; P14416; HEK293 T-REx D2, calcium flux, EC20 dopamine potentiation; potentiation, % at 10 µM; 340,000 tested, 0.34% active;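 active means potentiation over 3 SD above the plate norm, cut at about 30% in these data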; further: 0% is about no effect
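Cells plated with tetracycline inducer and held overnight at 30 C; calcium dye loaded 30–90 min at room temperature; baseline taken, compound added and read 180 s; EC20 dopamine then added and read 180 s.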
D2 ag-1: D2 dopamine receptor (human) agonism; HEK293 T-REx D2 cells, calcium flux agonist mode; activation, % at 2 µM; 340,000 tested, 0.53% active; AID 485358;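 active means activation over 3 SD above normal in the single-dose calcium agonist read, cut at about 30% in these data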; further: 0% is about no effect
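HEK293 Trex D2 cells, tetracycline-induced, o/n 30 C 5% CO2; no-wash Ca dye, RT 30–90 min; 10-cycle baseline, 23 nl cpd added, kinetic Ca read 180 s; agonist hits = positive Ca response.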
D2 ag-2: activates the human D2 dopamine receptor; activation, % (no concentration beside the values); P14416; 360,000 tested, 0.084% active; DiscoveRx PathHunter D2 beta-arrestin, luminescence, 90 min; 100% = 57 uM dopamine signal; in the data active means activation above about 40%; inconclusive means between about 15% and that limit
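DiscoveRx PathHunter D2 beta-arrestin cells (2,100/well) attached overnight, then compound-stimulated 90 min at 37 C in HBSS/10 mM HEPES/0.1% Tween-20 buffer; beta-galactosidase complementation read by luminescence after 1 h at ambient temperature. Dopamine 57 uM final (EC100) as control.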
D2 antag: antagonizes the human D2 dopamine receptor. inhibition, % at 10 µM. 340,000 tested, 2% active. HEK293 TREx D2 cells, calcium flux, dopamine EC80; in the data active means inhibition above about 30%; inactive means below that, where a call was filed; further: 0% is about no effect
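Calcium flux kinetic readout in an inducible HEK293 TREx D2 line plated overnight at 30 C. After 180 s compound exposure, an EC80 dopamine challenge follows with another 180 s kinetic read to detect antagonism.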
D3 arrestin ag: confirmation of human D3 dopamine receptor agonists, beta-arrestin. shares compounds with D2 ag-1. 2,300 tested, 4% active. DiscoveRx D3 beta-arrestin cells, luminescence, 90 min. Potency, µM (highest dose often 76.9 µM), without a hit: at the top dose activation, usual class: activators;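 further: potency means the concentration at half of the fitted maximal effect; 100% = dopamine control response; nearly all actives have a fitted effect of over 70% in size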
Target sequence (P35462 whole entry, looked up): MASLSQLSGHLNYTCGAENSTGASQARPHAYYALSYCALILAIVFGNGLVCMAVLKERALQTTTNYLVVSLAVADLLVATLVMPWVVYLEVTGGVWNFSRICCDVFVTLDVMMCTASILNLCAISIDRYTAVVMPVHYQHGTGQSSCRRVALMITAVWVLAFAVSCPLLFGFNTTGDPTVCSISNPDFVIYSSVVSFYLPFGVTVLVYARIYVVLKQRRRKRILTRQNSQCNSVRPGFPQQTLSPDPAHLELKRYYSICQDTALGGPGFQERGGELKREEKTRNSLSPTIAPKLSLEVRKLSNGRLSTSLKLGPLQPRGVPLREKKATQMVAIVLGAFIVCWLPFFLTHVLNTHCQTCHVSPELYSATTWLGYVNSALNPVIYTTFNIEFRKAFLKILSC
D2 ag-3: activates human D2 dopamine receptor in D3 counterscreen. shares compounds with D2 ag-1. DiscoveRx PathHunter D2 beta-arrestin, luminescence, 90 min; response scale: percent relative to full dopamine signal. Potency, µM (titrated, usually from 76.9 µM), without a hit: at the highest dose activation, usual class: activators. 2,300 tested, 5.9% active. AID 720507; further: potency means the concentration at half of the fitted maximal effect; % of control where 0% means no effect; nearly all actives have a fitted effect of over 70% in size
Numbers without * were called inactive. An excerpt weighted towards active compounds, which were near 2.4% of everything screened. Unless noted, the call rests on the fitted dose curve; in most records, active means well fitted activation curve with a large enough effect; inconclusive means small, poorly fitted or top-dose-only effect; inactive means flat fitted curve, though single readings scatter.

Results for CN1C/C(=C/c2ccsc2)C(=O)/C(=C/c2ccsc2)C1 ?
D2 PAM-1: -18.8; D2 PAM-2: -22.8; D2 ag-1: 69.4*; D2 ag-2: 1.1; D2 antag: 44.4*; D3 arrestin ag: 0.1%; D2 ag-3: -2.1%

Results for C[N+](C)(C)CCOC(=O)CCC(=O)OCC[N+](C)(C)C ?
D2 PAM-1: 0.5; D2 ag-2: -4.6

Results for CCN1CCN(Cc2cccc(Oc3ccc(Cl)cc3)c2)CC1 ?
D2 PAM-1: -28.7; D2 PAM-2: 4.8; D2 ag-1: 0.5; D2 ag-2: -1.9; D2 antag: 13.9

Results for CC[C@]12C(=O)N(C)C[C@H]([C@@H]3C(=O)N(Cc4ccccc4)C(=O)[C@@H]31)N2C(=O)c1ccccc1 ?
D2 PAM-1: -5.2; D2 ag-2: 0.2

What do the screens show for `OCC(O)CN1CCN(c2ccccc2)CC1` (stereo not given)?
D2 PAM-1: -16.2; D2 PAM-2: -22.2; D2 ag-1: 82.2*; D2 ag-2: 14.3; D2 antag: 58.9*; D3 arrestin ag: -5.2%; D2 ag-3: 17.4%

What do the screens show for `COc1cccc(NS(=O)(=O)c2csc(C(N)=O)c2)c1`?
D2 PAM-1: -1.8; D2 PAM-2: -1.3; D2 ag-1: 0.1; D2 ag-2: 0.6; D2 antag: -15.1

What do the screens show for `CN(C(=O)c1ccccc1C(=O)OCC(=O)c1ccc(F)cc1)c1ccccc1`?
D2 PAM-1: -8.0; D2 PAM-2: -8.2; D2 ag-1: 0.0; D2 ag-2: -3.1; D2 antag: 23.2; D3 arrestin ag: -4.4%; D2 ag-3: 0.4%

What do the screens show for `COc1ccccc1CNC(=O)Cc1ccc(C)cc1`?
D2 PAM-1: -5.7; D2 PAM-2: -2.1; D2 ag-1: -0.5; D2 ag-2: 2.4; D2 antag: -18.8

What do the screens show for `O=C(NCC(c1ccco1)N1CCN(c2ccccc2)CC1)C(=O)NC1CCCC1` (stereo not given)?
D2 PAM-1: -2.8; D2 PAM-2: -7.5; D2 ag-1: 2.2; D2 ag-2: 7.0; D2 antag: -3.7; D3 arrestin ag: 24.3%; D2 ag-3: 10.7%

Results for C/C(CCN1CCCCc2nc(C)c(C)cc21)=N\O[C@H](C)c1cn([C@H](CO)Cc2ccccc2)nn1 ?
D2 PAM-2: 1.9; D2 ag-1: -0.9; D2 antag: -2.2

Results for CCOC(=O)Nc1ccc(S(=O)(=O)Nc2nccc(C)n2)cc1 ?
D2 PAM-1: -8.7; D2 PAM-2: -27.1; D2 ag-1: 50.1*; D2 ag-2: 1.3; D2 antag: -11.5; D3 arrestin ag: -6.8%; D2 ag-3: -0.6%

What do the screens show for `N#C/C(=C/c1ccc(-c2ccc(S(N)(=O)=O)cc2)o1)C(=O)Nc1ccccc1`?
D2 PAM-1: -2.0; D2 PAM-2: -6.7; D2 ag-1: -0.6; D2 ag-2: 8.6; D2 antag: 3.5

Results for CC(=O)N/C(=C/C(C)C)c1ccccc1 ?
D2 PAM-1: -2.0; D2 PAM-2: -6.6; D2 ag-1: 0.0; D2 ag-2: -1.4; D2 antag: 0.7; D3 arrestin ag: -2.2%; D2 ag-3: -3.9%

What do the screens show for `CC(C)[C@H](Nc1ccc(S(=O)(=O)N2CCOCC2)cc1[N+](=O)[O-])C(=O)OCC(=O)N(C(C)C)C(C)C`?
D2 PAM-1: -9.8; D2 PAM-2: 0.7; D2 ag-1: 1.5; D2 ag-2: -0.4; D2 antag: 23.4; D3 arrestin ag: -9.1%; D2 ag-3: 7.5%

What do the screens show for `O=C(Nc1ccccc1OCc1cc(=O)n2ccccc2n1)Nc1ccccc1C(F)(F)F`?
D2 PAM-2: 9.2; D2 ag-1: 1.3

Results for Cc1ccc(S(=O)(=O)CCC(=O)OCc2nc(N)nc(Nc3ccccc3C)n2)cc1 ?
D2 PAM-1: inconclusive; D2 PAM-2: 21.3; D2 ag-1: 0.2; D2 ag-2: -2.3; D2 antag: -2.3

Results for CCOC(=O)c1ccc(N2CN(CCc3ccccc3)CNC2=S)cc1 ?
D2 PAM-1: -8.6; D2 PAM-2: 7.0; D2 ag-1: 6.8; D2 ag-2: -2.1; D2 antag: -14.6; D3 arrestin ag: -5.3%; D2 ag-3: -4.1%

How did Cc1ccc(-n2ncc3c2CC(C)(C)CC3NC(=O)CN2CCCC2=O)cc1 (stereo not given) do in these assays?
D2 PAM-1: 7.4; D2 PAM-2: -8.1; D2 ag-1: 0.5; D2 ag-2: -1.3; D2 antag: 9.1

What do the screens show for `COc1cccc2c1cc1c(=O)n(CC(=O)N3CCC(C)CC3)nc(C)n12`?
D2 PAM-1: 12.5; D2 PAM-2: -8.9; D2 ag-2: inconclusive; D3 arrestin ag: -4.3%; D2 ag-3: inconclusive

What do the screens show for `COc1ccccc1N1CCN(CCCCOc2cccc3ccccc23)CC1`?
D2 PAM-1: -41.7; D2 PAM-2: -19.1; D2 ag-1: 34.5*; D2 ag-2: 0.6; D2 antag: 73.1*; D3 arrestin ag: -3.3%; D2 ag-3: 16.7%

What do the screens show for `Cc1cc(C)c(NC(=O)CN(C)S(=O)(=O)c2ccc3c(c2)c(=O)n(C)c(=O)n3C)c(C)c1`?
D2 PAM-2: -2.1; D2 ag-1: -0.7

Results for OC(COc1cccc2ccccc12)CN1CCN(c2ccccc2)CC1 (stereo not given) ?
D2 PAM-1: -0.2; D2 PAM-2: -22.6; D2 ag-1: 55.8*; D2 ag-2: 5.7; D2 antag: 65.0*; D3 arrestin ag: inconclusive; D2 ag-3: 23.3%

What do the screens show for `CN(C)c1ccc(-c2nc(-c3ccco3)no2)cc1[N+](=O)[O-]`?
D2 PAM-2: -1.4; D2 ag-1: 1.0

Results for CCOc1ccccc1NC(=O)C(CC(C)C)NS(=O)(=O)c1ccc2c(c1)oc(=O)n2C (stereo not given) ?
D2 PAM-2: -0.6; D2 ag-1: 1.4

How did Cc1c(NC(=O)COC(=O)Cc2ccc(Br)cc2)c(=O)n(-c2ccccc2)n1C do in these assays?
D2 PAM-1: -13.5; D2 PAM-2: 6.9; D2 ag-1: -0.2; D2 ag-2: -0.9; D2 antag: -9.2
